Inconclusive results are not listed. Calls of active or inactive are those of the source. Calls follow the shape of the dose curve; as a rule, active = well fitted inhibition curve with a large enough effect; inconclusive = small, poorly fitted or top-dose-only effect; inactive = flat fitted curve, though single readings scatter.

From PubChem BioAssay (NCATS) come the findings set out here.

Common to all, as to assay: qHTS profiling for inhibitors of Plasmodium falciparum proliferation (AID 504749); also: nearly all actives have a fitted effect of over 60% in size
Common to all, as to conditions: P. falciparum in erythrocytes, SYBR Green DNA, 72 h; series mostly up to 28.7 µM

One assay relates to CP268. The method in brief: (§1)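 P. falciparum-infected erythrocytes (0.3% parasitemia, 2.5% hematocrit final) were exposed to compounds for 72 h at 37 C in 5% CO2, then lysed with SYBR Green buffer overnight at room temperature; parasite DNA fluorescence was normalized to artemisinin and DMSO controls.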
In a further assay the test system is CP269. In outline:
as §1

Another assay has as its system CP286. In outline:
as §1

Another assay concerns CP291. In outline:
as §1

Another assay deals with CP305. In outline:
as §1

Another assay has as its system CP315. In outline: as §1
The test system of the next assay is CP325. In outline:
as §1

A further assay has as its system CP329. The method in brief:
as §1

A further assay concerns CP335. In outline:
as §1

Another assay relates to DFO2036. The method in brief:
as §1

A further assay has as its system DIV14. The method in brief:
as §1

A further assay relates to DIV17. In outline:
as §1

The next assay deals with DIV30. The method in brief:
as §1

In the next assay the test system is Dd2. The method in brief:
as §1

Another assay has as its system ECU. The method in brief: as §1
For another assay, the system named is FAB9. In outline: as §1
For a further assay, the system named is GB4. The method in brief:
as §1

The next assay relates to HB3. The method in brief:
as §1

A further assay has as its system ICS. The method in brief:
as §1

The next assay concerns CP297. The method in brief: as §1
Potency is read from the fitted curve at half-maximal effect.

For `O=C(O)c1c(Cl)c(Cl)c(Cl)c(Cl)c1-c1c2cc(I)c(=O)c(I)c-2oc2c(I)c(O)c(I)cc12`, the molecule was called inactive in the assay on CP268, with CP269, with CP286, with CP291, in the assay with CP315 and with CP325. In addition, the call with CP329, in the assay with DFO2036, with DIV30 and with FAB9 was inactive. The Potency entry in the assay on CP305, in the assay on CP335, in the assay on DIV14, in the assay on DIV17, with Dd2 and in the assay with ECU was “inactive” throughout. Besides, the Potency entry with GB4, in the assay with HB3 and in the assay on ICS was “inactive” each time.

On to `COCCCCC(=NOCCN)c1ccc(C(F)(F)F)cc1`, for which, in the assay with CP315, the molecule was called inactive. Besides, the results for the Potency with DIV14, in the assay on DIV17 and in the assay with GB4 were 6.75 µM (active), 6.75 µM (active) and 5.36 µM (active), respectively.

In the case of `CC1(C)O[C@H]2C[C@@H]3[C@H]4CCC5=CC(=O)C=C[C@]5(C)[C@@]4(F)[C@@H](O)C[C@]3(C)[C@]2(C(=O)CO)O1`, the outcome in the assay on CP268, with CP269, in the assay with CP286, with CP291, in the assay with CP315 and in the assay with CP325 was inactive. Further, the result in the assay with CP329, with DFO2036 and in the assay on FAB9 was inactive. In addition, the Potency result in the assay on CP305, in the assay with CP335, with DIV17, in the assay with Dd2, in the assay with ECU and in the assay with GB4 was “inactive” throughout. In addition, the Potency result in the assay on HB3 is “inactive”.

Turning to `CN(C)CCC(c1ccccc1)c1ccccn1` (stereo not given), the molecule was classed as inactive in the assay with CP286, in the assay on CP315, with CP325, in the assay with DFO2036 and in the assay with FAB9. The Potency with CP335 is 7.57 µM (active); with DIV14, 6.75 µM (active); in the assay on DIV17, 9.53 µM (active); in the assay with GB4, 7.57 µM (active). Further, the Potency entry in the assay with Dd2, in the assay on ECU, in the assay on HB3 and in the assay with ICS was “inactive” each time.

Consider `CCCNC(=O)NS(=O)(=O)c1ccc(Cl)cc1`, for which the outcome in the assay on CP268, with CP269, in the assay with CP286, in the assay with CP291, in the assay with CP315 and with CP325 was inactive. Further, the call in the assay with CP329, in the assay on DFO2036, with DIV30 and in the assay with FAB9 was inactive. In addition, the Potency result in the assay on CP297, with CP305, in the assay on CP335, with DIV14, in the assay on DIV17 and in the assay on Dd2 was “inactive” in each case. Also, the Potency entry in the assay with ECU, in the assay on GB4, in the assay on HB3 and in the assay with ICS was “inactive” each time.

With `COc1ccc(Cc2nccc3cc(OC)c(OC)cc23)cc1OC`, the outcome with CP268, with CP269, with CP286, in the assay on CP291, in the assay on CP315 and in the assay with CP325 was inactive. The molecule was classed as inactive in the assay with CP329, with DFO2036, with DIV30 and in the assay with FAB9. Also, the Potency result with CP297, with CP305, in the assay with CP335, in the assay with DIV14, in the assay with DIV17 and in the assay with Dd2 was “inactive” in each case. In addition, the Potency result in the assay with ECU, with GB4, with HB3 and with ICS was “inactive” each time.

For `CCN(CC)CCNC(=O)c1ccc(N)cc1`, the molecule was called inactive in the assay with CP268, with CP269, with CP286, with CP291, in the assay with CP315 and in the assay on CP325. The outcome with CP329, with DFO2036, in the assay with DIV30 and with FAB9 was inactive. The Potency result in the assay on CP297, in the assay with CP305, in the assay on CP335, with DIV14, in the assay with DIV17 and in the assay on Dd2 was “inactive” throughout. The Potency result with ECU, in the assay with GB4, with HB3 and in the assay with ICS was “inactive” in each case.

On to `CCN1CCC[C@H]1CNC(=O)c1cc(S(N)(=O)=O)ccc1OC`, for which the call in the assay with CP268, with CP269, in the assay with CP286, in the assay on CP291, with CP315 and with CP325 was inactive. For the same molecule, the molecule was called inactive in the assay with CP329, in the assay on DFO2036, in the assay on DIV30 and in the assay with FAB9. Moreover, the Potency result in the assay on CP297, in the assay with CP305, with CP335, in the assay on DIV14, in the assay with DIV17 and with Dd2 was “inactive” each time. In addition, the Potency result with ECU, in the assay with GB4, in the assay with HB3 and in the assay on ICS was “inactive” throughout.

In the case of `CC(=O)c1ccc(S(=O)(=O)NC(=O)NC2CCCCC2)cc1`, the molecule was called inactive in the assay with CP268, in the assay on CP269, with CP286, in the assay with CP291, in the assay with CP315 and with CP325. In addition, the molecule was called inactive in the assay on CP329, in the assay on DFO2036, with DIV30 and in the assay with FAB9. The Potency entry with CP297, with CP305, in the assay on CP335, in the assay on DIV14, in the assay on DIV17 and with Dd2 was “inactive” in each case. Besides, the Potency entry with ECU, in the assay on GB4, with HB3 and in the assay on ICS was “inactive” each time.

`C[C@@H](O)[C@H]1C(=O)N2C(C(=O)O)=C(S[C@@H]3CN[C@H](C(=O)N(C)C)C3)[C@H](C)[C@H]12`: the outcome in the assay on CP268, with CP269, in the assay with CP286, with CP291, in the assay on CP315 and with CP325 was inactive. The molecule was classed as inactive in the assay on CP329, in the assay on DFO2036, with DIV30 and in the assay on FAB9. The Potency result in the assay with CP297, in the assay with CP305, in the assay with CP335, in the assay on DIV14, in the assay with DIV17 and with Dd2 was “inactive” each time. Besides, the Potency result in the assay on ECU, in the assay on GB4, with HB3 and in the assay on ICS was “inactive” in each case.

Consider `C[N+](C)(C)CCCCCC[N+](C)(C)C`, for which the outcome in the assay on CP268, in the assay with CP269, in the assay with CP286, with CP291, with CP315 and in the assay with CP325 was inactive. The outcome in the assay with CP329, in the assay on DFO2036, with DIV30 and with FAB9 was inactive. Further, the Potency entry in the assay with CP297, in the assay with CP305, in the assay on CP335, in the assay with DIV14, in the assay on DIV17 and in the assay on Dd2 was “inactive” throughout. The Potency result with ECU, in the assay on GB4, in the assay on HB3 and with ICS was “inactive” in each case.

Regarding `CC(=O)N[C@@H](CS)C(=O)O`, the call in the assay on CP268, in the assay on CP269, in the assay on CP286, in the assay on CP291, in the assay on CP315 and in the assay on CP325 was inactive. Besides, the molecule was called inactive in the assay with CP329, with DFO2036, with DIV30 and with FAB9. Besides, the Potency result in the assay on CP297, in the assay with CP305, in the assay on CP335, in the assay on DIV14, with DIV17 and with Dd2 was “inactive” each time. Further, the Potency entry in the assay on ECU, in the assay on GB4, in the assay on HB3 and in the assay with ICS was “inactive” in each case.

Regarding `CCOC(=O)O[C@]1(C(=O)OCCl)CC[C@@H]2[C@H]3CCC4=CC(=O)C=C[C@]4(C)[C@@H]3[C@@H](O)C[C@@]21C`, the call in the assay with CP268, with CP269, with CP286, with CP291, in the assay with CP315 and in the assay with CP325 was inactive. Further, the molecule was called inactive in the assay with CP329, in the assay on DFO2036 and with FAB9. The Potency in the assay with CP297 was 16.9 µM (active). For the same molecule, the Potency entry in the assay on CP335, with DIV14, in the assay with DIV17, in the assay with Dd2, in the assay on ECU and in the assay on GB4 was “inactive” each time. For the same molecule, the Potency result in the assay on HB3 and in the assay on ICS was “inactive” in each case.

Turning to `Cc1cccc(C)c1OCC(C)N` (stereo not given), the call in the assay with CP286, with CP315, with CP329, with DFO2036 and in the assay on FAB9 was inactive. Also, the Potency entry in the assay with ECU, with HB3 and with ICS was “inactive” throughout. For the same molecule, in the assay on GB4, the Potency is 13.5 µM (active).

As for `O=c1[nH]cnc2c1ncn2[C@H]1CC[C@@H](CO)O1`, the molecule was classed as inactive in the assay on CP268, in the assay on CP269, in the assay on CP286, with CP291, with CP315 and in the assay on CP325. Also, the molecule was called inactive with CP329, with DFO2036, in the assay with DIV30 and in the assay on FAB9. The Potency result in the assay on CP297, in the assay on CP305, in the assay on CP335, in the assay on DIV14, in the assay with Dd2 and in the assay with ECU was “inactive” throughout. For the same molecule, the Potency with ICS was 10 µM (active).

In the case of `O=C(O)Cc1cccc2ccccc12`, the outcome with CP268, in the assay on CP269, with CP286, in the assay with CP291, in the assay on CP315 and in the assay on CP325 was inactive. Besides, the molecule was called inactive in the assay with CP329, in the assay on DFO2036, in the assay on DIV30 and in the assay with FAB9. The Potency entry in the assay with CP297, in the assay on CP305, in the assay with DIV14, in the assay with DIV17, in the assay with Dd2 and in the assay with ECU was “inactive” each time. Also, the Potency result with GB4, with HB3 and in the assay on ICS was “inactive” throughout.

Consider `NCCS`, for which the outcome with CP268, with CP269, with CP286, in the assay with CP291, in the assay with CP315 and in the assay with CP325 was inactive. Besides, the outcome with CP329, in the assay on DFO2036, with DIV30 and in the assay with FAB9 was inactive. Moreover, the Potency entry in the assay with CP297, in the assay on CP305, with CP335, in the assay on DIV14, in the assay on DIV17 and with Dd2 was “inactive” each time. For the same molecule, the Potency entry in the assay with ECU, with GB4, in the assay with HB3 and with ICS was “inactive” throughout.
